Assay results as given in the supplement of paper PMC11732987, “Enantioselective OTUD7B fragment discovery through chemoproteomics screening and high-throughput optimisation” (Communications Chemistry, 2025).

What was measured:
Test in all cases: log2 ratio of Biotin-Ahx-Ub-VS probe labelling (fragment/DMSO); higher = less target engagement (more negative = stronger competition), active = hit call of the paper (q ≤ 0.05, log2 ratio ≤ -1)
Conditions in all cases: compound concentration: 200 uM; treatment time: 3 h
USP19 = molecular target: T1, USP19 (UniProt O94966)
T1 sequence (whole entry): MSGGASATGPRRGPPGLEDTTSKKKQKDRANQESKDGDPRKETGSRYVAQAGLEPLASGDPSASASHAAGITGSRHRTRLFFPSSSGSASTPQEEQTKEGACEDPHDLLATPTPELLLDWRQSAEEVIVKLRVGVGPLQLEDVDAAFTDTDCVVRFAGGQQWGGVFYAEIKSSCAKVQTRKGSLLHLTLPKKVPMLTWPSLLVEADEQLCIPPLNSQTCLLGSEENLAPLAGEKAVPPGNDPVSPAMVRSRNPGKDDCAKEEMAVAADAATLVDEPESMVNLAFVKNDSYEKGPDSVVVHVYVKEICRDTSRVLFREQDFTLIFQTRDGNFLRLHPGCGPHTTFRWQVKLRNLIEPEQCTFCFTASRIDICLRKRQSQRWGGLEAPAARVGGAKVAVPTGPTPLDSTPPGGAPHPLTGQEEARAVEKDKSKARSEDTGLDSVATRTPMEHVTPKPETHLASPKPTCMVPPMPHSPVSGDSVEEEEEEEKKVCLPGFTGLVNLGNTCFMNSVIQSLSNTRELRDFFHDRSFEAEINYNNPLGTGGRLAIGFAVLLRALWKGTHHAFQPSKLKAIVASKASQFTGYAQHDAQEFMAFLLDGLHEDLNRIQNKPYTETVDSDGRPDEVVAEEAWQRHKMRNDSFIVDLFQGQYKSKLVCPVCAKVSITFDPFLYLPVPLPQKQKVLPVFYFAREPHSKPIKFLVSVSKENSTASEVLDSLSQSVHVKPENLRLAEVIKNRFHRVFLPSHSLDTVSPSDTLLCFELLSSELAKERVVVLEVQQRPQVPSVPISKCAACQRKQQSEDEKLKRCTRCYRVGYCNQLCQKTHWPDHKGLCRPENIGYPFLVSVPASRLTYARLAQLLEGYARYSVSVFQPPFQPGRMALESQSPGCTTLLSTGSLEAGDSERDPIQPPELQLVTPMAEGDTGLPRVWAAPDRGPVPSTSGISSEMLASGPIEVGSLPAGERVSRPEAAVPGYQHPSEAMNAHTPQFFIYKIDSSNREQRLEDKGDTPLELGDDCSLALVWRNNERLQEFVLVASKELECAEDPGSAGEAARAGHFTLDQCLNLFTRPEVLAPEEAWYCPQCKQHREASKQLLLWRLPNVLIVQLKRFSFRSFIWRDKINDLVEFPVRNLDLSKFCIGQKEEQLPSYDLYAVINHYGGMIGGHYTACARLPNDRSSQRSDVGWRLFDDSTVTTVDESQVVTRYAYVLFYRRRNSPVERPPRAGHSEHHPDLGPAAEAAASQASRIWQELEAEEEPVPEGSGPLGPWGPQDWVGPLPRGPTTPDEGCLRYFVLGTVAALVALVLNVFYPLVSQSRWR
In short: (§1)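 Fragment (200 µM) or vehicle was incubated for 3 h with triplicate HEK293T lysate samples of 495 µg, which were then treated with Biotin-Ahx-Ub-VS at 0.5 µM final for 1 h. Labelled DUBs were enriched on NeutrAvidin, digested with LysC and trypsin, and analysed by diaPASEF LC-MS/MS. Values are average log2 fragment/vehicle ratios from an unpaired t-test on global-median-normalised Spectronaut label-free quantities, using proteins with ≥2 unique peptides.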

USP22 = molecular target: T2, USP22 (UniProt Q9UPT9)
T2 sequence (whole entry): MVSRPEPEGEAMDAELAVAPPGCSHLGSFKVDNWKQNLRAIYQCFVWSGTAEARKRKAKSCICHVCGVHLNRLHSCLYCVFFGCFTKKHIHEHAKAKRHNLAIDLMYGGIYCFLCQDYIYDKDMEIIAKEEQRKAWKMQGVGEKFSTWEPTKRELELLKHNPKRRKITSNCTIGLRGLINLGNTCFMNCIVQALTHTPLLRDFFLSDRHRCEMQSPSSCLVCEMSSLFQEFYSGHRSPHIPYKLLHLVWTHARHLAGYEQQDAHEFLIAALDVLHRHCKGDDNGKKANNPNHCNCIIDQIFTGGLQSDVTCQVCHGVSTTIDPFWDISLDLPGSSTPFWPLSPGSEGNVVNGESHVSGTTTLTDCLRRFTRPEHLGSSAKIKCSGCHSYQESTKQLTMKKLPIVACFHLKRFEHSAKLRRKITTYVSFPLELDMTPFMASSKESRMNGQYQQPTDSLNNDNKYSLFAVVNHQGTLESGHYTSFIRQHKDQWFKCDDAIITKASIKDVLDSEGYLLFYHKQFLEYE
In short: as §1

USP24 = USP24 (UniProt Q9UPU5)
In short: as §1

USP25 = molecular target: T3, USP25 (UniProt Q9UHP3)
T3 sequence (whole entry): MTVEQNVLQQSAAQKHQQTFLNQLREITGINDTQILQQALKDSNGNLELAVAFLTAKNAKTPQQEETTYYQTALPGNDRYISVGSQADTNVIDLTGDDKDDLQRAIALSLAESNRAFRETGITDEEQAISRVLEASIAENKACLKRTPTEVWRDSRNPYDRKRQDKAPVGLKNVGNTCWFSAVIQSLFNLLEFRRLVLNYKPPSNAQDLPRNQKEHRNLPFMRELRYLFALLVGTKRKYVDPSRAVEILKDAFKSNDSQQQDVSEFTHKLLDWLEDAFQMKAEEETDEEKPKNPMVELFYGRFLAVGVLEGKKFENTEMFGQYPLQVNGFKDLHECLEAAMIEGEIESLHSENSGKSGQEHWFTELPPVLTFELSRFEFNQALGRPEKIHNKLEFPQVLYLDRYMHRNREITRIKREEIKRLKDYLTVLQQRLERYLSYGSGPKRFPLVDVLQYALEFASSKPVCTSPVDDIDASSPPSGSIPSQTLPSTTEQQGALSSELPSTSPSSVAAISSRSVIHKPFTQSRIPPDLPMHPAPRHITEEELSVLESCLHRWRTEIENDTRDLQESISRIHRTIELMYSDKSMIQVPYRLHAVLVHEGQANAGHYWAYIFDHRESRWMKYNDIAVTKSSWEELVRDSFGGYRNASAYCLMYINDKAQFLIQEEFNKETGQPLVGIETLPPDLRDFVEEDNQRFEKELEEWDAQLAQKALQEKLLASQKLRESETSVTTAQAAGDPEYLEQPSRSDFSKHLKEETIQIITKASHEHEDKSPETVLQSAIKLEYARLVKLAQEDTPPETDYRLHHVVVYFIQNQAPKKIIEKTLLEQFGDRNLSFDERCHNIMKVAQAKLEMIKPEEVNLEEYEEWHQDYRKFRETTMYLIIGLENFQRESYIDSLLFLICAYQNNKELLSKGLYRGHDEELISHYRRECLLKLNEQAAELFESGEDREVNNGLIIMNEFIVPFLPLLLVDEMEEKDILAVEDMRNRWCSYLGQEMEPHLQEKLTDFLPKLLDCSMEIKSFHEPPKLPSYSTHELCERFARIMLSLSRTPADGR
In short: as §1

USP28 = molecular target: T4, USP28 (UniProt Q96RU2)
T4 sequence (whole entry): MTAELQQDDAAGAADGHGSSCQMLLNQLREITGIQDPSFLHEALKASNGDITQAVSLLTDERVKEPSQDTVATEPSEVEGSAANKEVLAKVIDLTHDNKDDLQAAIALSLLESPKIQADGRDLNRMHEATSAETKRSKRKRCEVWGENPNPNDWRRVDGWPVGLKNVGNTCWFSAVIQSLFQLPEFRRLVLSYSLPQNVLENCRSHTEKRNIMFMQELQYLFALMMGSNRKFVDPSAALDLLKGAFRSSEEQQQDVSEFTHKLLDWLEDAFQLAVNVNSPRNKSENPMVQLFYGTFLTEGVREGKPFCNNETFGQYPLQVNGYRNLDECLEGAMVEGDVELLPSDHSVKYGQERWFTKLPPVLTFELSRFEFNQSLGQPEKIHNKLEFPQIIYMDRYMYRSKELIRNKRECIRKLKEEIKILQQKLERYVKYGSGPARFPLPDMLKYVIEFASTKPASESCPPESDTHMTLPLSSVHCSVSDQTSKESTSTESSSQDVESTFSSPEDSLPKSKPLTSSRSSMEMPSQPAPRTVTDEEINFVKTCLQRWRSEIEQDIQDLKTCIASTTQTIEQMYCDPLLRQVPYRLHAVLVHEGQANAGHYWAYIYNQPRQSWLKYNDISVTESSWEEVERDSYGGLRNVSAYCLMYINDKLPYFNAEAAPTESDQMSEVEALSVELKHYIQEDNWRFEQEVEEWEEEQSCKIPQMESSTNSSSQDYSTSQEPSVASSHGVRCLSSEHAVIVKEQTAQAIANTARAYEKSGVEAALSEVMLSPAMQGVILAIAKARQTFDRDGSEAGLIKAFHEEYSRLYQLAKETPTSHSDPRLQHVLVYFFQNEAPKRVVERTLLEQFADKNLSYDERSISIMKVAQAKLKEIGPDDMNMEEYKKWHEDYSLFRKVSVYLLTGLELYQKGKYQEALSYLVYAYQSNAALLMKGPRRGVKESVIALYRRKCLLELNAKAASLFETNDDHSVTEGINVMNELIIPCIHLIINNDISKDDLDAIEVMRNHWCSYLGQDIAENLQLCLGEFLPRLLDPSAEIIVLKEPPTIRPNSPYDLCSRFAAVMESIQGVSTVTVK
In short: as §1

Measured: log2 ratio of Biotin-Ahx-Ub-VS probe labelling

Sequence of USP24 (Q9UPU5 whole entry): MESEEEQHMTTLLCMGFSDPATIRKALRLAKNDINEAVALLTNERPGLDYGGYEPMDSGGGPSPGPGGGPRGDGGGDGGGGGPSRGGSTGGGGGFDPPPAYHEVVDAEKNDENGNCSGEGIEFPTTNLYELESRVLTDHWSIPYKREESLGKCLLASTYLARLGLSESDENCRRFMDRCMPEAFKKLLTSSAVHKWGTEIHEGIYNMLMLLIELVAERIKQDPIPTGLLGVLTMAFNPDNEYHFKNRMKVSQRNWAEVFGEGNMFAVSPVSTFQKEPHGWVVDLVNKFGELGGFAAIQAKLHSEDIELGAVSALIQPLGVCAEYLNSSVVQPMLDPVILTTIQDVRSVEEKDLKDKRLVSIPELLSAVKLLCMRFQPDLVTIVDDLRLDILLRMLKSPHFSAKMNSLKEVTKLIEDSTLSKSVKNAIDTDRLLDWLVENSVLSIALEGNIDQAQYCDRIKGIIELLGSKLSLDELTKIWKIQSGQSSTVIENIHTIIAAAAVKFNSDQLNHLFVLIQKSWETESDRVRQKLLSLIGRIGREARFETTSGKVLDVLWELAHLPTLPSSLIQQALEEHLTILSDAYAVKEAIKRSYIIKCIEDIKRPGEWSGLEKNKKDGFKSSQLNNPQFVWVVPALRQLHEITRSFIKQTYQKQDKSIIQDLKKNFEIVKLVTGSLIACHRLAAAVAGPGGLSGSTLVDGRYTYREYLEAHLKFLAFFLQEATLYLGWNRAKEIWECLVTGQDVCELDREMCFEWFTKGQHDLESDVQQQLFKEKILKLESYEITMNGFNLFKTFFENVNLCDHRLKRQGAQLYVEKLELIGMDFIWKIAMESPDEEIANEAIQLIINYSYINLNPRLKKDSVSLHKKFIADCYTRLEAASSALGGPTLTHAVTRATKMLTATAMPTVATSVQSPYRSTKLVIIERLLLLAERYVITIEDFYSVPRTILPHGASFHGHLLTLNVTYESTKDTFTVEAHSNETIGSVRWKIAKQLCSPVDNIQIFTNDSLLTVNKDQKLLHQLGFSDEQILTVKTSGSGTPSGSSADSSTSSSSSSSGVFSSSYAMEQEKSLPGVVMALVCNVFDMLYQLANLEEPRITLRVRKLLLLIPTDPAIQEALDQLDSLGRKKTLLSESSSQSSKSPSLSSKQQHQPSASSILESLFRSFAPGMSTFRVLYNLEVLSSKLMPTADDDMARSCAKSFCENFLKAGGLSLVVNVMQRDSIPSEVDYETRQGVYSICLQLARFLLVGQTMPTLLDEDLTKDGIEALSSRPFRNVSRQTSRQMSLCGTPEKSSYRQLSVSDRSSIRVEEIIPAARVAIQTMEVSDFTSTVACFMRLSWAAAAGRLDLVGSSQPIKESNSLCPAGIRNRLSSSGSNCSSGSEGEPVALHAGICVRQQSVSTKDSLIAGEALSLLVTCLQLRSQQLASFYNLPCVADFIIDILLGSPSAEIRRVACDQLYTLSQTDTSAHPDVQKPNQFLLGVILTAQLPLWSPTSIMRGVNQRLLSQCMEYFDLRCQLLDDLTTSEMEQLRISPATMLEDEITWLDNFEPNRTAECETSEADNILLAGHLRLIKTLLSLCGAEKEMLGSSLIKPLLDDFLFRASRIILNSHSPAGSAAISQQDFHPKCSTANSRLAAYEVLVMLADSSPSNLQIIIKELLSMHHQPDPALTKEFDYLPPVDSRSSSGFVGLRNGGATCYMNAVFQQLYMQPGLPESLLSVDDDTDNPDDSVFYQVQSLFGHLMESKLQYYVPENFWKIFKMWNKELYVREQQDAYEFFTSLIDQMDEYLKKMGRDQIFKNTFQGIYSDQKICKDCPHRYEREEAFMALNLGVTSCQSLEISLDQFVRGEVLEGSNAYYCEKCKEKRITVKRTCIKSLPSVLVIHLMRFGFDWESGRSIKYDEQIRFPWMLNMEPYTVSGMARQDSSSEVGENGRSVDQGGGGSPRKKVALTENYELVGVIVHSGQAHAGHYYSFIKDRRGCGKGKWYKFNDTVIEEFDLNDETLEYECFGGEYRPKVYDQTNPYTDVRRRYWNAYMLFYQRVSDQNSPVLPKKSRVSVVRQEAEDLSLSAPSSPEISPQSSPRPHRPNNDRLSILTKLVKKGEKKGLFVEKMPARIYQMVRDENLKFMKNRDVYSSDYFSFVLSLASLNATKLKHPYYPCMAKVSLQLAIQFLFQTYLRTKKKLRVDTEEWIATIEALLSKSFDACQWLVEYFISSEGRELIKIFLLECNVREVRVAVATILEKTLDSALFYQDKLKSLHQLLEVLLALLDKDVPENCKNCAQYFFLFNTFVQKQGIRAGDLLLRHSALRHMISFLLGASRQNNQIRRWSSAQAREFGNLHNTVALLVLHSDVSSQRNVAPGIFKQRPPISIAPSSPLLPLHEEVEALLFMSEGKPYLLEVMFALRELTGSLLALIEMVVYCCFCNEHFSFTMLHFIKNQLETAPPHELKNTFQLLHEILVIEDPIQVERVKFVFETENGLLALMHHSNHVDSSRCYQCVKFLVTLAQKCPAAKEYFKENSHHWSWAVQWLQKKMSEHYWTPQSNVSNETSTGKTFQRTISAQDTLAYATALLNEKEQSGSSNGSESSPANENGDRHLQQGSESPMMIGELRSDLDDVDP

O=C(CCl)N1CCC(O)(Cc2ccc(F)cc2)C1 (stereo not given)
inactive: USP19 -0.323 | USP22 -0.265 | USP24 -0.262 | USP25 -0.107 | USP28 -0.353
